Experimental findings from the supplement of paper PMC6555819 are described below.

Common to all, as to assay: PBM binding z-score (relative to random genomic background probes); higher = stronger binding; sequences stand for … in GC…GCGATTGACAGCGTAGAATGAAGG
Test [1] deals with PPARg:RXRa DBDmut IVT, anti-RXR (DBD mutation: RXRa K156A/R161A, NR concentration 270 nM, RXRa partner concentration 90 nM). An outline of the steps: (§1)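 Each nuclear receptor dimer, without ligand, was incubated for 1 h on custom Agilent 4×180K protein-binding microarrays. Binding was detected with antibodies against each partner (one per run), and scanned fluorescence was regression-normalized. The binding z-scores are referenced to random human genomic background probes.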

Test [2] concerns PPARg:RXRa IVT, anti-PPARg (NR concentration 270 nM, RXRa partner concentration 90 nM). An outline of the steps: as §1
Test [3] relates to PPARg DBDmut:RXRa IVT, anti-PPARg (DBD mutation: PPARg1 K132A/R137A, NR concentration 270 nM, RXRa partner concentration 90 nM). Summed up:
as §1

In test [4] the test system is PPARg DBDmut IVT, anti-PPARg (DBD mutation: PPARg1 K132A/R137A, NR concentration 270 nM). An outline of the steps:
as §1

Test [5] has as its system PPARg homodimer (NR concentration 180 nM). An outline of the steps:
as §1

The test system of test [6] is PXR:RXRa (NR concentration 270 nM, RXRa partner concentration 90 nM). Summed up: as §1
In test [7] the test system is PXR homodimer (NR concentration 270 nM). Summed up: as §1
Test [8] has as its system RARa:RXR (NR concentration 270 nM, RXRa partner concentration 90 nM). An outline of the steps: as §1
Test [9] concerns RARa homodimer (NR concentration 270 nM). An outline of the steps: as §1
The test system of test [10] is RARb:RXRa (NR concentration 270 nM, RXRa partner concentration 90 nM). Summed up: as §1
Test [11] concerns RARb homodimer (NR concentration 270 nM). Summed up:
as §1

Test [12] concerns RARg:RXRa (NR concentration 270 nM, RXRa partner concentration 90 nM). An outline of the steps:
as §1

The subject of test [13] is RARg homodimer (NR concentration 270 nM). Summed up: as §1
Test [14] concerns RXRa DBDmut IVT, anti-RXR (DBD mutation: RXRa K156A/R161A, NR concentration 90 nM). An outline of the steps:
as §1

Test [15] deals with RXRa homodimer (NR concentration 180 nM). Summed up: as §1
The test system of test [16] is THRa:RXRa (NR concentration 90 nM, RXRa partner concentration 90 nM). Summed up: as §1
Test [17] concerns THRa homodimer (NR concentration 90 nM). Summed up: as §1
For test [18], the system named is VDR:RXRa (NR concentration 270 nM, RXRa partner concentration 90 nM). An outline of the steps: as §1
Test [19] concerns VDR homodimer (NR concentration 270 nM). An outline of the steps: as §1

As for CGAACGAGGGCGTGAGTTGATAGCAAATGCCGAT, the PBM binding z-score is 0.665 in test [1]; 0.126 in [2]; -0.548 in [3]; -1.21 in test [4]; -0.313 in [5]; -0.163 in test [6]. Besides, the PBM binding z-score in [7] was -0.37; in [8] it was -0.268; in test [9], -0.533; in [10] it was 0.442; in test [11], -0.277; in [12], 0.0501. The PBM binding z-score was -0.0612 in test [13]; 1.36 in [14]; 0.221 in test [15]; 0.142 in [16]; -0.691 in [17]; 0.224 in test [18]. The PBM binding z-score in [19] worked out at 0.785.

On to AGAATGAGCTTATTAAGATCAGGGAATTGCGGTC, for which the PBM binding z-score in test [1] was -0.544; in test [2], -0.262; in test [3], 0.296; in test [4], 0.244; in test [5], -0.453; in test [6] it was -0.238. Also, the PBM binding z-score was -0.13 in test [7]; -0.065 in test [8]; -0.11 in test [9]; -0.496 in test [10]; -0.66 in [11]; -0.341 in [12]. Also, the PBM binding z-score in [13] was -0.0554; in test [14] it was -0.496; in [15], -0.0846; in test [16] it was -0.273; in test [17], -0.456; in [18], -0.43. The same sequence gave a PBM binding z-score in [19] of -0.554.

Regarding TATATTAGTTGAAGGGCAACCGACGAGTCCGTTT, the PBM binding z-score in test [1] came to 0.182; in test [2], 0.973; in test [3] it was 1.48; in test [4], 1.13; in [5], 1.26; in test [6], 0.629. Further, the PBM binding z-score in [7] is 0.738; in test [8], 0.321; in test [9] it was 1.47; in test [10], 1.68; in test [11] it was 1.37; in [12], 0.983. Besides, the PBM binding z-score was 1.22 in test [13]; 0.547 in test [14]; 0.884 in test [15]; 0.415 in [16]; -0.0239 in test [17]; 0.939 in test [18]. For the same sequence, the PBM binding z-score in [19] was determined as 1.91.

For the sequence GGAACGAGGGCATTCAAGTTGATAGCATGGCGAT, the PBM binding z-score was 2.92 in [1]; 2.13 in test [2]; -0.155 in test [3]; -0.574 in test [4]; -0.338 in [5]; 2.92 in test [6]. Also, the PBM binding z-score in test [7] is 0.722; in [8], 0.791; in test [9], -0.689; in test [10], 1.9; in [11], 0.771; in [12], 1.04. Besides, the PBM binding z-score in test [13] is 1.74; in test [14], 3.23; in test [15] it was 0.697; in test [16], 3.52; in test [17], -0.291; in [18], 3.02. Besides, in test [19], the PBM binding z-score was 2.77.

Consider CCGACTGGGGCATAAGGTTAACATAAGCCAGCCC, for which the PBM binding z-score is 3.23 in test [1]; 3.36 in [2]; -0.239 in test [3]; -1.26 in test [4]; 0.548 in [5]; 0.636 in [6]. Besides, the PBM binding z-score in test [7] is -0.242; in [8] it was 1.51; in [9], -0.431; in [10] it was 1.88; in test [11], 1.89; in test [12], 2.08. Besides, the PBM binding z-score was 1.34 in [13]; -0.0628 in test [14]; 1.45 in test [15]; 2.08 in test [16]; 1.06 in [17]; 0.684 in [18]. This sequence also displayed a PBM binding z-score in test [19] of -0.243.

Regarding CGTCAAAGTTCGACTAAGGTAACGTAAAGCACGC, the PBM binding z-score in [1] is 0.0158; in test [2], 0.996; in [3], -0.0779; in test [4] it was -0.2; in [5], 1; in [6], 2.49. For the same sequence, the PBM binding z-score in test [7] turned out to be 0.543; in [8], 1.92; in [9] it was 0.582; in test [10] it was 2.49; in [11] it was 1.77; in test [12], 2.14. The PBM binding z-score in test [13] came out at 1.99; in test [14], 2.97; in test [15] it was 1.5; in [16] it was 4.99; in test [17] it was 1.58; in [18], 1.83. In test [19], the PBM binding z-score came out at 1.03.

Regarding CTTCCAAGGTCAGAGAGGTCAGTGAATGCCGAGT, the PBM binding z-score in [1] is 2.81; in [2], 3.44; in test [3], -0.247; in test [4], 0.0425; in [5] it was 3.75; in test [6], 5.75. Besides, the PBM binding z-score is 11.5 in [7]; 4.71 in test [8]; 1.5 in test [9]; 5.27 in test [10]; 5.27 in test [11]; 6.1 in [12]. In addition, the PBM binding z-score in [13] was found to be 7.29; in test [14], 2.97; in test [15] it was 5.22; in [16], 4.3; in [17], 2.74; in test [18] it was 7.43. Also, the PBM binding z-score in [19] was determined as 5.58.
